sPLA2-III inh: Blocks human group III sPLA2 activity; Q9NZ20; QFRET BODIPY PC-A2 liposome hydrolysis, fluorescence; inhibition, % at 12.2 µM; 370,000 tested, 0.56% active; AID 743126;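 active means inhibition above mean plus 3 SD of compounds lying within the high and low control bounds, cut at about 19% in these data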;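 further: 0% = median of test compound wells and 100% = no enzyme DMSO wells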
PLCg1 inh: PLC-gamma1 (human) inhibition, primary screen. purified PLC-gamma1, fluorogenic substrate, fluorescence. inhibition, % at 12.2 µM. P19174. 370,000 tested, 0.84% active; in the data active means inhibition above about 9.5%
PLC-beta3 inh: PLC-beta3 (human) inhibition, primary screen; 370,000 tested, 0.18% active; Q01970; inhibition, % at 12.2 µM; AID 720704; Purified PLC-beta3, fluorogenic substrate, fluorescence; in the data active means inhibition above about 11%;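 further: 0% = median of compound wells on plate and 100% = full blocker control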
KLK7 zymogen act: activators of human kallikrein-7 zymogen; 370,000 tested, 0.9% active; activation, % at 7 µM; AID 652039; purified proKLK7, EDANS-DABCYL substrate fluorescence; 100% is mature enzyme control, 0% vehicle;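 active means activation above the mean of all tested compounds plus 3 SD, computed per campaign excluding outliers beyond control limits, cut at about 13% in these data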
ADAM10 inh: inhibits human ADAM10; O14672; recombinant ADAM10, EDANS/DABCYL FRET peptide cleavage, 3 h; inhibition, % at 7 µM; 370,000 tested, 0.62% active; AID 720582;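 active means inhibition above a per-campaign cutoff equal to the mean of compounds falling between control-based bounds plus 3 SD, cut at about 20% in these data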;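 further: 0% = DMSO wells while the 100% control is not disclosed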
ADAM17 inh: inhibitors of human ADAM17; P78536; recombinant ADAM17, EDANS/DABCYL FRET peptide cleavage; inhibition, % at 6.95 µM; 370,000 tested, 0.83% active;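 active means inhibition above the mean of compounds lying between control limits plus 3 SD, set per campaign, cut at about 8.5% in these data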;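 further: 0% = DMSO-only wells as the low control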
Target sequence (P78536 215-824 limits assumed): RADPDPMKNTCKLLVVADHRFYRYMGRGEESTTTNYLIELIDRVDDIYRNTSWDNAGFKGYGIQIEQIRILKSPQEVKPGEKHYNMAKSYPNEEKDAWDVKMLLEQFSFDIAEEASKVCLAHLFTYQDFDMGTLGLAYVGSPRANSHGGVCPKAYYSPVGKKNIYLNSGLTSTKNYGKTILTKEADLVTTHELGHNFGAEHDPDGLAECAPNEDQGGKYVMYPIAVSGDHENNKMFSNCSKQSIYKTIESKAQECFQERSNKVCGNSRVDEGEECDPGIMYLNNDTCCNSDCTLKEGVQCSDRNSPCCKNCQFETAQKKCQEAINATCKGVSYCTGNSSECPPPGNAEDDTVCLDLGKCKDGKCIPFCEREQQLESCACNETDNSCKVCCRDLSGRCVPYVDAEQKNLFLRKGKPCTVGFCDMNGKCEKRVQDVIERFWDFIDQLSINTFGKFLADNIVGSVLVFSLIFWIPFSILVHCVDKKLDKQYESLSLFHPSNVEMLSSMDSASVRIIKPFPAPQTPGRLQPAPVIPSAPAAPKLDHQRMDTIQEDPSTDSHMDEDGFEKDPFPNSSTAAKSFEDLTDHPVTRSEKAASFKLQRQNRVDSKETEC
ADAM10 confirm: confirmation of inhibitors of human ADAM10 | shares compounds with ADAM10 inh | ADAM10 QFRET peptide cleavage, EDANS fluorescence | inhibition, % at 6.95 µM | 2,100 tested, 1% active | AID 743208;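 active means inhibition above about 20% chosen separately for each screening run, limit read from the data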;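 further: 0% = DMSO wells and 100% = marimastat wells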
ADAM17 counter: counter-screen for ADAM10 exosite inhibitors: inhibitors of human ADAM17; shares compounds with ADAM10 inh; ADAM17 QFRET peptide cleavage, EDANS fluorescence; inhibition, % at 6.95 µM; 2,100 tested, 0.5% active; AID 743214;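 active means mean triplicate inhibition above the solvent-only control wells' mean plus 3 SD, cut at about 12% in these data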;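 further: 0% = DMSO wells and 100% = marimastat wells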
Starred values were filed as active, the others as inactive; / = no result given. The list is not random: actives were taken first. Their share in the collection is about 3.4%.

SMILES	sPLA2-III inh	PLCg1 inh	PLC-beta3 inh	KLK7 zymogen act	ADAM10 inh	ADAM17 inh	ADAM10 confirm	ADAM17 counter
CC(=O)c1cccc(NC(=O)c2ccc3c(c2)CCN3S(=O)(=O)c2ccccc2)c1	-16	1	-9	0	23*	5	4	2
O=C(CSCc1ccccc1Cl)NN=C1CCCCCC1	-3	5	-1	0	20*	3	1	1
c1ccc(CN2CCCC3CC2c2ccccc23)cc1 (stereo unspecified)	14	0	-5	0	1	-5	/	/
c1ccc(Cn2cc(CCOCc3ccccn3)c3ccccc32)cc1	-36	-9	-17	0	-10	3	/	/
COc1ccc(N2CCN(S(=O)(=O)c3c(C)noc3/C=C/N(C)C)CC2)cc1	10	3	-8	0	-3	-4	/	/
CC(C)(C)C1CCc2onc(C(=O)NCc3ccc(F)cc3)c2C1 (stereo unspecified)	-10	5	-5	0	21*	4	4	1
C#CCN1C(=O)[C@]2(OCCC=C[C@H]2C)c2ccccc21	0	2	6	0	2	0	/	/
CCC(=O)Nc1ccc2c(c1)C(=O)N(C)[C@@H]1CC[C@@H](CC(=O)OC)O[C@H]1CO2	5	1	2	0	-12	0	/	/
CC(C)(C)c1ccc(S(=O)(=O)N2CCN(C(=O)C(=O)c3cccc(C(F)(F)F)c3)CC2)cc1	1	-1	0	-1	2	-2	/	/
CC(C)(C)c1cc(CP(=O)(c2ccccc2)c2ccccc2)cc(C(C)(C)C)c1O	14	2	-10	-1	24*	5	2	1
O=C(CSc1cn[nH]n1)Nc1nc2ccccc2s1	-28	2	-3	0	20*	2	1	0
Cc1coc2c(C)c3oc(=O)c(CCC(=O)NCCC(=O)O)c(C)c3cc12	15	-43	-88	8	-62	-26	/	/
COc1ccccc1N1C(=O)C(Cl)=C(Nc2ccccc2O)C1=O	0	-8	-9	0	22*	7	14	5
CCc1nc(NCc2ccc3c(c2)OCO3)c2oc3ccccc3c2n1	-14	5	4	1	28*	8	6	2
COC(=O)C1=C(C)N(C)C(=NCc2ccccc2C(F)(F)F)NC1c1cccc(F)c1 (stereo unspecified)	-13	1	5	0	2	0	/	/
COc1ccc(N2CC(C(=O)N/N=C/c3ccc([N+](=O)[O-])cc3)CC2=O)cc1 (stereo unspecified)	-3	2	3	1	-3	3	/	/
COc1ccc(OC(F)(F)F)cc1CC1(C)C(=O)Nc2ccc(-c3ccsc3)cc21 (stereo unspecified)	5	8	-3	-1	26*	9	11	3
C=CCN1CCc2cc(O)c(O)cc2C(c2ccccc2)C1 (stereo unspecified)	-31	0	4	0	21*	-2	-2	0
Cc1nc2ccccc2c(=O)n1/N=C/c1ccccc1OC(F)F	0	2	1	0	-4	1	/	/
NS(=O)(=O)c1ccc(CCNC(=O)CSc2nc3ccsc3c(=O)n2C2CC2)cc1	14	2	1	-1	4	-2	/	/
C[C@@H]1CCCCO[C@H](CN(C)C(=O)Nc2ccc(F)cc2)[C@@H](C)CN([C@H](C)CO)C(=O)c2cc(NC(=O)c3ccccc3)ccc2O1	-8	3	-2	0	23*	3	3	0
CCNC(=O)NC(=O)C(C)OC(=O)c1ccc(-n2nc(SC)sc2=S)cc1 (stereo unspecified)	2	4	4	0	22*	3	1	0
CC(=O)Oc1ccc2ccccc2c1C(NC(=O)Cc1ccccc1)c1ccc(Cl)cc1 (stereo unspecified)	-18	-3	3	0	22*	9	7	2
N#Cc1ccccc1OCC(=O)NC1CCCCCC1	8	-1	0	-1	-15	1	/	/
COc1cc(C(O)c2nc(-c3cccc(C(F)(F)F)c3)cs2)ccc1F (stereo unspecified)	-10	2	-2	0	21*	8	5	1

High-throughput results as filed in PubChem BioAssay.
